D1 antag: Antagonist of Human D 1 Dopamine Receptor: qHTS. D(1A) dopamine receptor (Homo sapiens), P21728. AID 504652, 2011. 360,000 compounds, 3.2% hits. activity change, negative = inhibition, % at 10 µM. HEK293 TREx D1 cells, calcium flux, dopamine EC80; hits give low values; in the data active means activity change below about -30%; further: on the % scale 0 is the no-effect control and ±100 the full control effect
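After overnight tetracycline induction at 30 C, force-coupled D1 HEK293 cells took up a no-wash calcium dye at room temperature. Compounds were added and monitored 180 s, and the response to EC80 dopamine was then recorded.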
D1 agonist: Allosteric Agonists of the Human D1 Dopamine Receptor: qHTS | activation, % at 2 µM | HEK293 T-REx D1 cells, calcium flux, agonist mode | 360,000 compounds, 1% hits | D(1A) dopamine receptor (Homo sapiens), P21728; further: 0% is about no effect
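Inducible HEK293 T-REx D1 cells, force-coupled to calcium signalling, were plated at 4000 cells/well with tetracycline and held overnight at 30 C. After no-wash calcium dye loading, compound-evoked calcium rise over 180 s flagged agonists.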
TRHR agonist: qHTS for Small Molecule Agonists and Allosteric Enhancers of Human TRH Receptor: Primary Screen for Agonists; activation, % at 2 µM; Thyrotropin-releasing hormone receptor (Homo sapiens), P34981; 360,000 compounds, 0.18% hits; TRHR cells, calcium flux fluo-8, FDSS agonist mode; AID 493084, 2011; further: 0% is about no effect
Target sequence (P34981 whole entry, looked up): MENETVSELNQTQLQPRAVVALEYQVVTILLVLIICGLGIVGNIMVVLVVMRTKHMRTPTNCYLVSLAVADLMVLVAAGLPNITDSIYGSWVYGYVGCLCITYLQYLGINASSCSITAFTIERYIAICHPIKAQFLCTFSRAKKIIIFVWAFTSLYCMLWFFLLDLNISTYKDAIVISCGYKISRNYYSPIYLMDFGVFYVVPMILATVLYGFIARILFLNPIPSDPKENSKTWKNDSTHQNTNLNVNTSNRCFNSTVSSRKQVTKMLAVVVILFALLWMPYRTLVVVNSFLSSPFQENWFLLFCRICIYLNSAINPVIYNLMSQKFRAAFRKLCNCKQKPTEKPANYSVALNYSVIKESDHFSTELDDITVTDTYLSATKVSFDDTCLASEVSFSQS
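TRHR-expressing cells loaded with fluo-8 calcium dye; 23 nL library compound pin-transferred, kinetic FDSS fluorescence (Ex 480/Em 530) recorded about 180 s for agonist-induced calcium release, before a 10 nM TRH EC20 addition for potentiator mode.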
TRHR PAM: qHTS for Small Molecule Agonists and Allosteric Enhancers of Human TRH Receptor: Primary Screen for Enhancers | Thyrotropin-releasing hormone receptor (Homo sapiens), P34981 | TRHR cells, fluo-8 calcium fluorescence, EC20 TRH enhancement | enhancement, % at 2 µM | 360,000 compounds, 0.66% hits | AID 493056, 2011; in the data active means enhancement above about 30%; further: 0% is about no effect
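TRHR-expressing cells loaded with fluo-8 calcium dye were read kinetically (ex 480/em 530) during compound addition, then stimulated with an EC20 of TRH (10 nM final). Enhancement of the Gq-mediated intracellular calcium response was scored.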
D1 PAM: Potentiators of Human D1 Dopamine Receptor: qHTS; HEK293 TREx D1 cells, calcium flux, dopamine EC20 potentiation; potentiation, % at 10 µM; AID 504651, 2011; 360,000 compounds, 0.036% hits; D(1A) dopamine receptor (Homo sapiens), P21728; in the data active means potentiation above about 30%; further: 0% is about no effect
An asterisk follows results filed as active; . = no result shown; ! = repeats disagree. A selection: hits, their analogues and other compounds. The true share with any hit is near 4.7%. Unless noted, no stated cut-off is given here; in the data, active means activation above about 30%; inactive means the rest.

SMILES	D1 antag	D1 agonist	TRHR agonist	TRHR PAM	D1 PAM
O=C(O)c1ccccc1NCc1ccco1	3	3	0	-3	8
COc1cccc(/C=N/NC(=O)c2ccc(-c3ccccc3)cc2)c1O	-6	4	3	9	1
O=C(c1c[nH]c2ccccc12)C(Cl)c1ccccc1 (stereo not given)	-39*	18	-2	5	-1
CCOC(=O)CC1(NC(=O)c2cc(COc3ccc(F)c(F)c3)on2)CCCCC1	32	31*	2	1	-2
CSC1=NSC2=NC(=O)/C(=C\c3coc4ccccc4c3=O)C(=N)N12	-48*	306*	121*	19	4
COc1ccc(OC)c(NC(=O)c2cc(=O)c3c(C)cc(C)cc3o2)c1	3	-1	0	9	-1
CCCCc1nnc(NC(=O)C2CC(=O)N(c3ccc4c(c3)OCCO4)C2)s1 (stereo not given)	11	3	0	15	8
CC(=O)N1CCCc2cc(S(=O)(=O)N3CCCC(C(=O)N4CCN(c5ccccc5F)CC4)C3)ccc21 (stereo not given)	-39*	3	0	1	-4
CCC(C(=O)Nc1ccc(C(C)=O)cc1)n1c(C)c2cnn(-c3ccccc3)c(=O)c2c1C (stereo not given)	-4	51*	6	-3	-2
COc1ccc(Cn2ccc3nc(C)c(C(=O)Nc4cc(C)cc(C)c4)cc3c2=O)cc1	-22	5	0	3	-1
O=Cc1ccc(Oc2ccc(F)cc2)nc1	-4	2	0	1	5
O=C(CCCCCn1c(=O)[nH]c2ccccc2c1=O)NCc1cccc(Cl)c1	-12	-2	-1	-2	-3
CC1(c2cccc(Br)c2)NC(=O)N(CC(=O)NCC2CCCO2)C1=O (stereo not given)	0	3	0	19	1
COc1cccc(-c2csc(N3CCN(C(=S)Nc4ccccc4Cl)CC3)n2)c1	-24	2	0	2	-8
CCOc1ccccc1CNc1ncnc2c1nc1n2CCCC1	-5	-1	-1	-2	-1
CCc1ccc(OCC(=O)Nc2ccncc2)c(Br)c1	-30	9	0	-1	-13
Cc1cc(O)c(C(c2ccccc2)N2CCC(C)CC2)c(=O)n1Cc1ccco1 (stereo not given)	-3	1	0	2	-3
CCc1cc(C(=O)Cc2cnn(-c3ccccc3)c2)c(O)cc1O	0	38*	0	1	-7
COc1ccccc1NS(=O)(=O)c1cccc(C(=O)OCC(=O)Nc2cc(C)on2)c1	-32*	2	1	0	-6
Cc1cccc(OCCC(=O)Nc2ccc(F)c(F)c2)c1	-38*	9	-1	-5	-6
Cc1ccc(C(=O)NCCC2=CCCCC2)cc1S(=O)(=O)N1CCCCC1	-8	15	0	4	-2
COc1ccc(CCNC(=O)c2ccc(-n3c(C)cc4c3CCC(C)C4)cc2)cc1OC (stereo not given)	5	-2	0	9	-3
CN(CC(=O)Nc1ccccc1Cl)C(=O)COC(=O)c1ccc(Cl)cc1[N+](=O)[O-]	-42*	0	-1	16	-9
Cc1ccc(C)c(OCC(O)CN2CCC(Cc3ccccc3)CC2)c1 (stereo not given)	-78*	47*	2	-4	-18
FC(F)(F)c1cccc(NC(=S)NCc2ccc(Cl)cc2)c1	-51*	24	3	-2	-8
SMILES	D1 antag	D1 agonist	TRHR agonist	TRHR PAM	D1 PAM
Cc1ccc(CC(NC(=O)c2ccccc2)C(=O)NC(CC(C)C)C(=O)O)cc1 (stereo not given)	6	1	0	-7	-10
CN1CCN(C(=O)c2c(NC(=O)c3ccco3)sc3c2CCC(C(C)(C)C)C3)CC1 (stereo not given)	-1	34*	-1	14	-6
CCOc1ccc(C2c3c(oc4ccc(C)cc4c3=O)C(=O)N2CCCN2CCOCC2)cc1 (stereo not given)	-5	1	0	0	-6
NNC(=O)c1cc2sccc2s1	-36*	-1	1	-16	-6
O=C(c1ccc(-c2ccccc2)cc1)C1CCCN(C(=O)Cn2cncn2)C1 (stereo not given)	8	4	0	-5	0
COc1ccc2cc(C(=O)/C=C/c3cc(OC)c(O)c(OC)c3)ccc2c1	-13	25	14	1	-5
N#C/C(=C\c1c(Cl)cccc1Cl)c1nc2ccccc2[nH]1	-12	8	1	-5	-6
COC(=O)C1CCCCN1C(=O)c1cc(COc2cccc3cnccc23)on1 (stereo not given)	-43*	23	2	-3	-6
O=C(Cc1ccc(-c2ccccc2)cc1)Nc1ccccc1	-12	33*	1	10	4
COc1ccc(N2CCN(C(=O)CCc3c(C)nc4cc(-c5ccc(OC)cc5OC)nn4c3C)CC2)cc1	2	2	0	-13	-1
CCN1CCOC(=O)C1CC(=O)Nc1ccc(C(C)=O)cc1 (stereo not given)	-4	1	-4	1	2
Cc1nc(N2CCCC2)c2c(C(=O)Nc3cccc(C)c3C)c(C)oc2n1	-5	0	0	-2	-5
COc1ccc(OCC(O)CNC(=O)Nc2ccc(C(C)(C)C)cc2)cc1 (stereo not given)	2	1	-1	-2	-11
O=C(NCCc1ccccc1Cl)C1CCC(=O)N(C2CCCCCC2)C1 (stereo not given)	15	0	0	4	1
COC(=O)c1cccc(Nc2c(-c3cc(Br)ccc3O)nc3nc[nH]n23)c1	-9	0	-1	11	0
C/C(CC(=O)NC1CCCC1)=N\NC(=O)c1ccc([N+](=O)[O-])c(Cl)c1	20	1	0	38*	-5
CCOC(=O)c1sc(=S)n(C)c1N	-33*	2	0	1	-7
CCOC(=O)c1ccccc1NC(=O)c1c(-c2ccccc2)noc1C	-10	32*	1	7	-6
CN(C)c1ccc(/C=C/C(=O)c2ccccc2O)cc1	-25	35*	13	-6	-1
O=C(O)c1ccc(CN2C(=O)CSC2=S)cc1	12	31*	3	-5	-8
Cc1ccc(-n2nc3c(N4CCC(C(=O)NCCc5ccccc5)CC4)nnc(C)c3c2C)cc1	-72*	5	0	2	-3
C=Cc1ccc(Cn2c(C)c(CNCc3cccc(Br)c3)c(C(=O)O)c2C)cc1	34	1	1	-2	-2
Cc1cc(OCC(O)CN(CCO)CCO)ccc1Cl (stereo not given)	10	1	0	-4	7

Screening data: PubChem, National Center for Advancing Translational Sciences (NCATS)
